Laboratory results: PubChem BioAssay AID743192 (National Center for Advancing Translational Sciences (NCATS), 2013)
The source made the active and inactive calls. Calls come from the whole dose curve; as a rule, active = well fitted curve in the direction sought with a large enough effect; inactive = no such curve, though single readings can be large or run the other way.

molecular target: L-lactate dehydrogenase B chain (Homo sapiens) (UniProt P07195); assay: Extended Characterization of HPGD Inhibitors: Counterscreen Against LDHB; conditions: LDHB enzyme, diaphorase/resazurin coupled fluorescence; series mostly up to 114 µM; activity, negative = inhibition: at the top concentration
Sequence (P07195 whole entry, looked up): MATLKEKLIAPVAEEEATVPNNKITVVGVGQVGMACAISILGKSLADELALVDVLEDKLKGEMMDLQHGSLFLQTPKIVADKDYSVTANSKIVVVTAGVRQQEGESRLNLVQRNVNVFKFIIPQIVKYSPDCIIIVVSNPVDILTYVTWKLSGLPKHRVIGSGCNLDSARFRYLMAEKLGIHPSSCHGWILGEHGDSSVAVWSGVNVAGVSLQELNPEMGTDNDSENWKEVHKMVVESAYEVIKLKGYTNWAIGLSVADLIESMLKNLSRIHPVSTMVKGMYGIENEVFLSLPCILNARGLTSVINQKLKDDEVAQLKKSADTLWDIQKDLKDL
From the text: The central role of HPGD is to inactivate prostaglandins such as prostaglandin E2 (PGE2) or prostaglandin D2 (PGD2). These prostaglandins are involved in a number of processes, including inflammation, differentiation, and cellular signaling, which makes HPGD an important target for pharmacological intervention. A number of prostaglandins of particular biological interest have been identified as substrates of HPGD. […] Over-production of PGE2 has been reported to promote tumor-associated neovascularization, cell proliferation, and tumor growth. […] In order to further characterize the compounds, we ran them against an LDHB counterscreen. LDHA converts pyruvate to lactate while regenerating NAD+ from NADH. LDHA enzymatic activity is then coupled to the activity of diaphorase, which reversibly catalyzes the reaction of NAD+ to NADH while simultaneously reducing resazurin to the fluorescent resorufin. This change in fluorescence signal (excitation 544 nm; emission, 590 nm) was monitored using the ViewLux CCD imager (Perkin Elmer). Data were normalized against no enzyme control wells and no compound control wells. NIH Chemical Genomics Center [NCGC] NIH Molecular Libraries Probe Centers Network [MLPCN] MLPCN Grant: MH084681 Assay Submitter (PI): Structural Genomics Consortium
3 uL of LDHB enzyme in assay buffer are added to plate before 23 nL of compound/control are pinned into the solution. After a 15 min incubation, 1 uL of NADH (60 uM final) and sodium pyruvate (160 uM final) are added, incubated at 8 min at RT before another 1 uL of Diaphorase / Resazurin is added. The plate is read on the ViewLux after a 10 min RT incubation

Row | SMILES | activity, negative = inhibition
1 | O=C(c1ccc2c(c1)ncn2-c1cccc(C(F)(F)F)c1)N1CCCCC1 | 5.8% (inactive)
2 | Cc1cc(-c2nnc3n2CCCCC3)c(C)n1-c1cccc(Cl)c1 | 1.42% (inactive)
3 | COc1ccc(-n2cnc3cc(C(=O)N4CCCCC4)ccc32)cc1 | 5.92% (inactive)
4 | Cc1cccc(-n2cnc3cc(C(=O)N4CCCC(C(F)(F)F)C4)ccc32)c1 (stereo not given) | 3.07% (inactive)
5 | Cc1ccc(-n2c(C)cc(-c3nnc4n3CCCCC4)c2C)cc1 | 7.15% (inactive)
6 | Cc1cc(-c2nnc3n2CCCCC3)c(C)n1-c1cccc(C#N)c1 | 0.167% (inactive)
7 | O=C(c1ccc2c(c1)ncn2-c1cccc(Cl)c1)N1CCCCC1 | 11.5% (inactive)
8 | Cc1cc(-c2nnc3n2CCCCC3)c(C)n1-c1ccc(Cl)c(Cl)c1 | 11% (inactive)
9 | Cc1cccc(-n2cnc3cc(C(=O)N4CCCC(C)(C)C4)ccc32)c1 | -0.0782% (inactive)
10 | Cc1cc(-c2nnc3n2CCCCC3)c(C)n1-c1cccc(C(F)(F)F)c1 | 4.68% (inactive)
